An excerpt weighted towards active compounds, which were near 1.8% of everything screened.
bovine MsrA act: activates bovine MsrA enzyme; activation, % at 10.6 µM; purified bovine MsrA, absorbance read-out; hit rate 0.3% among 360,000; in the data active = activation above about 7.5%;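 also: 0% = vehicle and 100% = reference activator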
HTR2A ag: mouse HTR2A agonism via beta-arrestin recruitment | AID 624169 | CHO-K1 mHTR2A beta-arrestin complementation, luminescence; percent of 30 µM serotonin response | P35363 | activation, % at 7.6 µM | hit rate 0.66% among 360,000;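 active = activation above a run cutoff, the mean activation of all tested compounds plus 3 SD, cut at about 14% in these data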;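 also: 0% = plate median of compound wells and 100% = 30 µM serotonin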
NPR2 activator: GC-B (human) receptor activation; HEK293-GC-B cells, CNP EC30, cGMP TR-FRET; 0% at EC30 CNP, 100% saturating CNP; hit rate 0.11% among 370,000; P20594; activation, % at 10 µM;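 active = activation at 10 µM reaching about 35% in either raw or pattern-adjusted values, limit read from the data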
NPR1 activator: GC-A (human) enzyme activation; P16066; HEK293 GC-A cells, cGMP TR-FRET, EC30 ANP; 0% at EC30 ANP, 100% saturating ANP; activation, % at 10 µM; hit rate 0.14% among 370,000; in the data active = activation above about 40%
Target sequence (P16066 whole entry, looked up): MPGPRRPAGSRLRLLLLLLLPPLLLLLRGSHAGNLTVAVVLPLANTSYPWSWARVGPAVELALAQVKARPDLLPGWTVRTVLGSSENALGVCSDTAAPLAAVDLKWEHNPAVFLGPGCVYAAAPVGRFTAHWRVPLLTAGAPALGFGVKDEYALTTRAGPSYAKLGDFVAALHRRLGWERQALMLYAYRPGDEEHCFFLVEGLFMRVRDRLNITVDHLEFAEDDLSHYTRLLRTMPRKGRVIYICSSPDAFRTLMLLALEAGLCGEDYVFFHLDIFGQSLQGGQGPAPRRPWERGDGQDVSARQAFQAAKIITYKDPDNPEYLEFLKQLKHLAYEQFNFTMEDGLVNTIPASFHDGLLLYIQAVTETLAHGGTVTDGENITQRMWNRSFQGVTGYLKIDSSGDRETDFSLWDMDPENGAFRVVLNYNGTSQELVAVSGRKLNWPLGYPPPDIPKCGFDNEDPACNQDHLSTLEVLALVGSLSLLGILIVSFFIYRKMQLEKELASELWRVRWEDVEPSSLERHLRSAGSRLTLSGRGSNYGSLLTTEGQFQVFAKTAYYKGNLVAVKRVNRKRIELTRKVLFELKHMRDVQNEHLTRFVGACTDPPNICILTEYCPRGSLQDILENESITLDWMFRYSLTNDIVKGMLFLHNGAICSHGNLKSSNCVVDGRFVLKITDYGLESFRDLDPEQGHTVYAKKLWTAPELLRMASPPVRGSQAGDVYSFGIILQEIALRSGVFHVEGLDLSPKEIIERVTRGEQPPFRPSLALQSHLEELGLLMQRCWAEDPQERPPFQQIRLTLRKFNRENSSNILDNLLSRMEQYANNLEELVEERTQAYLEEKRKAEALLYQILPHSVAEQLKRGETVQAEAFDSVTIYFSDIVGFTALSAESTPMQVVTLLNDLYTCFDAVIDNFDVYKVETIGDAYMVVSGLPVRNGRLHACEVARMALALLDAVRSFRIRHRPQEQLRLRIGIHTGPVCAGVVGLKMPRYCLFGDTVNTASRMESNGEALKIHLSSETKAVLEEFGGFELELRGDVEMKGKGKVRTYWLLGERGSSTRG
MsrA inhibitor: inhibits bovine methionine sulfoxide reductase A; purified bovine MsrA, absorbance read-out; inhibition, % at 15.5 µM; hit rate 0.75% among 360,000; in the data active = inhibition above about 4.5%;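 also: 0% = vehicle wells with enzyme and 100% = reference inhibitor wells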
OPRM1 ag: activates human mu opioid receptor in HTR2A counterscreen; shares compounds with HTR2A ag; hit rate 5.3% among 2,300; activation, % at 9.3 µM; U2OS OPRM1 beta-arrestin PathHunter, luminescence; DMSO 0%, DAMGO 9.3 µM 100%;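 active = mean activation above the mean of DMSO-only wells plus 3 SD, cut at about 0.5% in these data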
HTR2A ag conf: mouse HTR2A agonism confirmed; CHO-K1 PathHunter beta-arrestin recruitment, luminescence; DMSO 0%, 30 µM serotonin 100%; shares compounds with HTR2A ag; activation, % at 7.6 µM; AID 624381; hit rate 19% among 2,300;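 active = mean activation across triplicates above the hit threshold derived in the original primary screen, cut at about 15% in these data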
An asterisk follows results filed as active.

`CCNC(=S)N/N=C/c1ccc(-c2ccccc2)o1` gave bovine MsrA act -7, HTR2A ag -1, NPR2 activator 18, NPR1 activator 20 and MsrA inhibitor 3.
Screening C=CCn1c(-c2ccc(OC)c(OC)c2)n[nH]c1=S returned bovine MsrA act -1, HTR2A ag 2, NPR2 activator 1, NPR1 activator 0 and MsrA inhibitor 2.
`O=c1c(-c2ccccc2)c(O)c2c(n1-c1ccccc1)CCCC2` gave bovine MsrA act -2, HTR2A ag 0, NPR2 activator -2, NPR1 activator 0 and MsrA inhibitor 2.
For COc1ccc(NC(=O)CN(C)C(=O)C2CC(=O)N(Cc3ccc(C)cc3)C2)cc1 (stereo not given) the results were bovine MsrA act -4, HTR2A ag 6, NPR2 activator -2, NPR1 activator 1 and MsrA inhibitor 1.
For O=C1CC[C@@H](C(=O)N2CSC[C@H]2C(=O)O)N1 the results were bovine MsrA act -2, HTR2A ag 46*, NPR2 activator 3, NPR1 activator 3, MsrA inhibitor 0, OPRM1 ag -1 and HTR2A ag conf -4.
CC(C)Nc1c([N+](=O)[O-])c(=O)oc2ccccc12 was read as bovine MsrA act -2, HTR2A ag 2, NPR2 activator 1, NPR1 activator -1 and MsrA inhibitor 2.
`COCCCNC(=O)C[C@H]1C[C@@]2(C(=O)OC)C(=C[C@H](COCc3ccccc3)O[C@@H]2C)N(CCc2ccc(OC)c(OC)c2)C1=O` gave NPR2 activator 3 and NPR1 activator 2.
Screening C=CCN=c1scc(-c2ccco2)n1/N=C/c1ccc(O)c(O)c1O returned bovine MsrA act -1, HTR2A ag 16*, NPR2 activator 4, NPR1 activator 2, MsrA inhibitor 1, OPRM1 ag 1.9* and HTR2A ag conf 129*.
`CCCCN(CC)CCCNC(=O)CC1Oc2ccccc2NC1=O` (stereo not given) gave bovine MsrA act -2, HTR2A ag 27*, NPR2 activator -2, NPR1 activator 2, MsrA inhibitor 1, OPRM1 ag -1 and HTR2A ag conf 90*.
Screening N#C/C(=C(/O)CSc1n[nH]c(N)n1)c1nc2ccccc2[nH]1 returned bovine MsrA act -5, HTR2A ag -3, NPR2 activator 5, NPR1 activator 2 and MsrA inhibitor 3.
For CCCNC(=O)C(Cc1ccccc1)NS(=O)(=O)c1ccc2c(c1)c(=O)n(C)c(=O)n2C (stereo not given) the results were bovine MsrA act -3, HTR2A ag 13, NPR2 activator 3, NPR1 activator -4 and MsrA inhibitor 0.
`COC(=O)C1=C(C)N(Cc2ccc(F)cc2)C(=S)NC1c1ccccc1` (stereo not given) gave NPR2 activator -6, NPR1 activator 0 and MsrA inhibitor 1.
Screening CCOC(=O)CSc1nnc(-c2ccccc2)o1 returned bovine MsrA act -1, HTR2A ag -4, NPR2 activator 1, NPR1 activator -1 and MsrA inhibitor 0.
CCCOc1ccc(CN(C)c2ncnc(N)n2)cc1 was read as bovine MsrA act -6, HTR2A ag -3, NPR2 activator -1, NPR1 activator 4 and MsrA inhibitor -1.
`CC(C)(C)c1ccc(Cc2n[nH]c(=S)[nH]c2=O)cc1` gave bovine MsrA act -3, HTR2A ag 15*, NPR2 activator -1, NPR1 activator 1, MsrA inhibitor 1, OPRM1 ag -1 and HTR2A ag conf -4.
COc1cccc(CN2CCN(c3ncccn3)CC2)c1 was read as bovine MsrA act -2, HTR2A ag 36*, NPR2 activator 0, NPR1 activator 3, MsrA inhibitor 1, OPRM1 ag 0 and HTR2A ag conf 113*.
Screening O=C(NCC1CCCN(C2Cc3ccccc3C2)C1)c1cccs1 (stereo not given) returned bovine MsrA act -4, HTR2A ag 19*, NPR2 activator 4, NPR1 activator 1, MsrA inhibitor -1, OPRM1 ag 0 and HTR2A ag conf 15*.
Cn1c(N)c(C(=O)/C=C/c2ccccc2)c(=O)[nH]c1=O was read as bovine MsrA act -4, HTR2A ag 26*, NPR2 activator -5, NPR1 activator 6, MsrA inhibitor 2, OPRM1 ag -1 and HTR2A ag conf -4.
`CC(C)n1nnnc1C1(C)Cn2nccc2C(=O)N1Cc1cccc(C(F)(F)F)c1` (stereo not given) gave NPR2 activator 3 and NPR1 activator 2.
COc1ccc(C2=CC(=O)C[C@H](CN3C(=O)c4ccccc4C3=O)N(C(=O)OC(C)(C)C)O2)cc1 was read as bovine MsrA act -1, HTR2A ag 15*, NPR2 activator 4, NPR1 activator 1, MsrA inhibitor 1, OPRM1 ag -1 and HTR2A ag conf -5.
`Cc1ccc(C2(c3noc(CN4CCOCC4)n3)CCCC2)cc1` gave bovine MsrA act -6, HTR2A ag 5, NPR2 activator 2, NPR1 activator 3 and MsrA inhibitor -1.
For CC(=O)c1ccccc1OCC(O)Cn1ccnc1 (stereo not given) the results were bovine MsrA act -1, HTR2A ag 21*, NPR2 activator 0, NPR1 activator 2, MsrA inhibitor -1, OPRM1 ag -1 and HTR2A ag conf -3.
For CN1CCc2c(sc(/N=C/c3cc(C(C)(C)C)ccc3O)c2C#N)C1 the results were bovine MsrA act -3, HTR2A ag 17*, NPR2 activator 0, NPR1 activator 1, MsrA inhibitor 0, OPRM1 ag -1 and HTR2A ag conf 62*.
For C=CCSc1nsc(NC(=O)Nc2ccc(F)cc2)n1 the results were bovine MsrA act -2, HTR2A ag 17*, NPR2 activator 13, NPR1 activator 20, MsrA inhibitor 0, OPRM1 ag 0.8* and HTR2A ag conf 29*.
Screening COc1ccc(CNS(=O)(=O)/C=C/c2cc(C)ccc2CNC(=O)OC(C)(C)C)cc1 returned NPR2 activator -6 and NPR1 activator -1.
`CN1C2CCC1CC(NS(=O)(=O)c1ccc(C#N)cc1)C2` (stereo not given) gave bovine MsrA act -3, HTR2A ag 16*, NPR2 activator 4, NPR1 activator -1, MsrA inhibitor 2, OPRM1 ag -1 and HTR2A ag conf -2.
